Test results reported in PubChem BioAssay AID1159580 (chemical genetic matrix, 2015).
Values joined by “and” are separate entries in the source; they are usually repeats but may differ in a detail not shown here. Equal values may be shown once. In all, about 5,500 compounds went through this assay and about 2,000 (36%) were called active. Another 18% or so got no clear call; they are omitted. No stated cut-off is given here; in the data, active means normalized growth mostly below about 0.91 (no sharp cut-off); inconclusive means no clear call, values can overlap the other calls; inactive means mostly above about 0.92. The list shows a part of the results.

Test: chemical genetic growth profiling, strain panel (AID 1159580);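 further: tested at 20 µM; growth read once vehicle control cultures reached saturation at 30 °C; 1 = growth at the plate median or of vehicle wells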
Details: growth OD

Measured: normalized growth

CN1C2CCC1CC(OC(c1ccccc1)c1ccccc1N)C2 (stereo unspecified)
inactive: S. cerevisiae deletion strains, locus YJR075W, strain HOC1, stronger effect = lower value 0.997 and 1.08 | S. cerevisiae deletion strains, locus YKL009W, strain mrt4, stronger effect = lower value 1.03 | S. cerevisiae deletion strains, locus YKL068W, stronger effect = lower value 1.01 | S. cerevisiae deletion strains, locus YKL085W, strain MDH1 (second series), stronger effect = lower value 1 | S. cerevisiae deletion strains, locus YKL085W, strain MDH1, stronger effect = lower value 1 | S. cerevisiae deletion strains, locus YKL160W, strain elf1, stronger effect = lower value 1 | S. cerevisiae deletion strains, locus YKL190W, strain CNB1, stronger effect = lower value 1 | S. cerevisiae deletion strains, locus YKR001C, strain vps1, stronger effect = lower value 1.02 | S. cerevisiae deletion strains, locus YKR026C, strain gcn3, stronger effect = lower value 0.99 | S. cerevisiae deletion strains, locus YKR091W, strain srl3, stronger effect = lower value 0.996 | S. cerevisiae deletion strains, locus YLL001W, strain dnm1, stronger effect = lower value 1.01 | S. cerevisiae deletion strains, locus YLL026W, stronger effect = lower value 0.982 | S. cerevisiae deletion strains, locus YLL041C, strain sdh2, stronger effect = lower value 1 | S. cerevisiae deletion strains, locus YLR027C, strain aat2, stronger effect = lower value 0.986 | S. cerevisiae deletion strains, locus YLR039C, strain RIC1, stronger effect = lower value 1.02 | S. cerevisiae deletion strains, locus YLR058C, strain SHM2, stronger effect = lower value 1 | S. cerevisiae deletion strains, locus YLR102C, strain apc9, stronger effect = lower value 1.01 | S. cerevisiae deletion strains, locus YLR113W, strain HOG1, stronger effect = lower value 1.05 | S. cerevisiae deletion strains, locus YLR221C, strain rsa3, stronger effect = lower value 0.998 | S. cerevisiae deletion strains, locus YLR258W, strain gsy2, stronger effect = lower value 1 | S. cerevisiae deletion strains, locus YLR262C, strain YPT6 (second series), stronger effect = lower value 1.03 | S. cerevisiae deletion strains, locus YLR262C, strain YPT6, stronger effect = lower value 1.02 | S. cerevisiae deletion strains, locus YLR268W, strain sec22, stronger effect = lower value 1.01 | S. cerevisiae deletion strains, locus YLR320W, strain mms22, stronger effect = lower value 0.994 | S. cerevisiae deletion strains, locus YLR330W, strain CHS5, stronger effect = lower value 1.01 | S. cerevisiae deletion strains, locus YLR342W, strain FKS1 (second series), stronger effect = lower value 1.02 | S. cerevisiae deletion strains, locus YLR342W, strain FKS1, stronger effect = lower value 0.994 | S. cerevisiae deletion strains, locus YLR357W, strain rsc2, stronger effect = lower value 0.979 | S. cerevisiae deletion strains, locus YLR370C, strain arc18, stronger effect = lower value 0.978 | S. cerevisiae deletion strains, locus YLR371W, strain rom2, stronger effect = lower value 1.01 | S. cerevisiae deletion strains, locus YLR384C, strain iki3, stronger effect = lower value 1 | S. cerevisiae deletion strains, locus YLR418C, strain cdc73, stronger effect = lower value 0.994 | S. cerevisiae deletion strains, locus YML016C, strain PPZ1, stronger effect = lower value 1 | S. cerevisiae deletion strains, locus YML032C, strain rad52, stronger effect = lower value 1.03 | S. cerevisiae deletion strains, locus YML120C, strain ndi1, stronger effect = lower value 0.988 | S. cerevisiae deletion strains, locus YML124C, strain tub3, stronger effect = lower value 1.02 | S. cerevisiae deletion strains, locus YMR058W, strain fet3, stronger effect = lower value 1 | S. cerevisiae deletion strains, locus YMR078C, strain ctf18, stronger effect = lower value 1.02 | S. cerevisiae deletion strains, locus YMR125W, strain sto1, stronger effect = lower value 0.992 | S. cerevisiae deletion strains, locus YMR129W, stronger effect = lower value 0.997 | S. cerevisiae deletion strains, locus YMR205C, strain PFK2, stronger effect = lower value 0.981 | S. cerevisiae deletion strains, locus YMR223W, strain ubp8, stronger effect = lower value 1.01 | S. cerevisiae deletion strains, locus YMR231W, strain pep5, stronger effect = lower value 0.999 | S. cerevisiae deletion strains, locus YMR263W, strain SAP30, stronger effect = lower value 0.999 and 1 | S. cerevisiae deletion strains, locus YMR307W, strain GAS1, stronger effect = lower value 1 | S. cerevisiae deletion strains, locus YNL067W, strain RPL9B, stronger effect = lower value 1.01 | S. cerevisiae deletion strains, locus YNL071W, strain lat1, stronger effect = lower value 1 | S. cerevisiae deletion strains, locus YNL128W, strain TEP1, stronger effect = lower value 0.993 | S. cerevisiae deletion strains, locus YNL153C, strain GIM3, stronger effect = lower value 1 | S. cerevisiae deletion strains, locus YNL175C, strain NOP13, stronger effect = lower value 1.01 | S. cerevisiae deletion strains, locus YNL183C, strain NPR1, stronger effect = lower value 0.92 | S. cerevisiae deletion strains, locus YNL197C, strain WHI3, stronger effect = lower value 1.02 | S. cerevisiae deletion strains, locus YNL209W, strain ssb2, stronger effect = lower value 1.01 | S. cerevisiae deletion strains, locus YNL224C, strain SQS1, stronger effect = lower value 1.03 | S. cerevisiae deletion strains, locus YNL233W, strain BNI4, stronger effect = lower value 1.01 | S. cerevisiae deletion strains, locus YNL248C, strain rpa49, stronger effect = lower value 0.995 | S. cerevisiae deletion strains, locus YNL250W, strain rad50, stronger effect = lower value 1.02 | S. cerevisiae deletion strains, locus YNL271C, strain bni1, stronger effect = lower value 1 | S. cerevisiae deletion strains, locus YNL298W, strain CLA4, stronger effect = lower value 1.01 | S. cerevisiae deletion strains, locus YNL307C, strain MCK1, stronger effect = lower value 1 | S. cerevisiae deletion strains, locus YNL322C, strain KRE1 (second series), stronger effect = lower value 1 | S. cerevisiae deletion strains, locus YNL322C, strain KRE1, stronger effect = lower value 0.996 | S. cerevisiae deletion strains, locus YNR049C, strain mso1, stronger effect = lower value 0.996 | S. cerevisiae deletion strains, locus YNR052C, strain pop2, stronger effect = lower value 1.01 | S. cerevisiae deletion strains, locus YOL006C, strain TOP1, stronger effect = lower value 0.986 | S. cerevisiae deletion strains, locus YOL012C, strain htz1 1.61 | S. cerevisiae deletion strains, locus YOL147C, strain pex11, stronger effect = lower value 1.02 | S. cerevisiae deletion strains, locus YOR001W, strain rrp6, stronger effect = lower value 1.01 | S. cerevisiae deletion strains, locus YOR061W, strain CKA2, stronger effect = lower value 1.01 | S. cerevisiae deletion strains, locus YOR069W, strain VPS5, stronger effect = lower value 1 | S. cerevisiae deletion strains, locus YOR070C, strain gyp1, stronger effect = lower value 1.01 | S. cerevisiae deletion strains, locus YOR080W, strain dia2, stronger effect = lower value 0.985 | S. cerevisiae deletion strains, locus YOR083W, strain WHI5 (second series), stronger effect = lower value 1.02 | S. cerevisiae deletion strains, locus YOR083W, strain WHI5, stronger effect = lower value 1 | S. cerevisiae deletion strains, locus YOR106W, strain vam3, stronger effect = lower value 1.01 | S. cerevisiae deletion strains, locus YOR136W, strain idh2, stronger effect = lower value 1.03 | S. cerevisiae deletion strains, locus YOR144C, strain elg1, stronger effect = lower value 1.01 | S. cerevisiae deletion strains, locus YOR184W, strain ser1, stronger effect = lower value 1.04 | S. cerevisiae deletion strains, locus YOR231W, strain MKK1, stronger effect = lower value 0.977 | S. cerevisiae deletion strains, locus YOR265W, strain rbl2, stronger effect = lower value 1.01 | S. cerevisiae deletion strains, locus YOR270C, strain vph1, stronger effect = lower value 1.03 | S. cerevisiae deletion strains, locus YOR290C, strain snf2, stronger effect = lower value 1.01 | S. cerevisiae deletion strains, locus YOR316C, strain cot1, stronger effect = lower value 1.02 | S. cerevisiae deletion strains, locus YPL051W, strain arl3, stronger effect = lower value 0.989 | S. cerevisiae deletion strains, locus YPL055C, strain LGE1, stronger effect = lower value 1.01 | S. cerevisiae deletion strains, locus YPL078C, strain atp4, stronger effect = lower value 1.01 | S. cerevisiae deletion strains, locus YPL106C, strain sse1, stronger effect = lower value 0.957 | S. cerevisiae deletion strains, locus YPL240C, strain hsp82, stronger effect = lower value 1.02 | S. cerevisiae deletion strains, locus YPL241C, strain CIN2, stronger effect = lower value 0.998 and 1 | S. cerevisiae deletion strains, locus YPL256C, strain CLN2, stronger effect = lower value 0.986 | S. cerevisiae deletion strains, locus YPR119W, strain clb2, stronger effect = lower value 0.999 | S. cerevisiae deletion strains, locus YPR141C, strain kar3, stronger effect = lower value 1.02 | S. cerevisiae deletion strains, locus YPR163C, strain tif3, stronger effect = lower value 1.03 | S. cerevisiae deletion strains, locus YPR167C, strain met16, stronger effect = lower value 1.02 | S. cerevisiae deletion strains, strain wtn01, stronger effect = lower value 1.02 | S. cerevisiae strains, strain wild type, stronger effect = lower value 0.984
